Laboratory results taken from PubChem BioAssay AID1347043 (National Center for Advancing Translational Sciences (NCATS), 2019).
About 1,900 (2.5%) of roughly 76,000 compounds were called active. About 5% were inconclusive and are not listed. Calls follow the shape of the dose curve; as a rule, active = well fitted inhibition curve with a large enough effect; inconclusive = small, poorly fitted or top-dose-only effect; inactive = flat fitted curve, though single readings scatter. The sample as a whole holds a higher share of actives than the screen did.

Target: Luciferin 4-monooxygenase (Photinus pyralis) (UniProt P08659)
Sequence (P08659 whole entry, looked up): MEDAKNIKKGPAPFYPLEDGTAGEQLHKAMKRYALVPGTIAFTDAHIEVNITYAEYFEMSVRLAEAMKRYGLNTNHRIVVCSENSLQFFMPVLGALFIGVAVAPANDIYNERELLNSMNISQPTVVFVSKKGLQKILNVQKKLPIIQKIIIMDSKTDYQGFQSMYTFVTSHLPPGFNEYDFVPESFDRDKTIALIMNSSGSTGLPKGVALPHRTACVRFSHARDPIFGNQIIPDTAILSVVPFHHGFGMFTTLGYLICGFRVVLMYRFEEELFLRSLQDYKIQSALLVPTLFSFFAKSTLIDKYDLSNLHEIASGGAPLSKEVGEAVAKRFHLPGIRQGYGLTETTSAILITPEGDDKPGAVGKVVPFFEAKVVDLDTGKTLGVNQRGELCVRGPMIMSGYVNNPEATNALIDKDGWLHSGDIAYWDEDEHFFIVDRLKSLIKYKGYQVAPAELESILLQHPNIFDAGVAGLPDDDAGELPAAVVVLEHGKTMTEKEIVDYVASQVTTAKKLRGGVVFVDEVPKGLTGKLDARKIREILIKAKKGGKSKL
Experiment: Firefly luciferase inhibition profiling of diverse chemical library using quantitative high-throughput screening; also: nearly all actives have a fitted effect of over 65% in size
Settings: purified P. pyralis luciferase, luminescence, biochemical; series mostly up to 115 µM; activity change, negative = inhibition: at the top concentration
Text: Firefly (Photinus pyralis) luciferase is one of the most commonly used transcriptional reporters for a number of reasons. It is considered one of the more dynamically responsive reporters - that is, responsive to changes in reporter transcription - as it requires no post-translational modifications and is enzymatically active directly after protein synthesis (Wood, 1998). Additionally, the half-life of the luciferase protein is short relative to other reporter-gene products (Wood, 1995). Whereas reporters with long half-lives potentially allow for increased signal due to accumulation of reporter-gene product, once accumulated in the cell, dynamic changes in reporter-gene expression may be difficult to detect(Fan and Wood, 2007; Almond et al., 2004). It has been shown that wild-type P. pyralis luciferase has a half-life of approximately four hours in mammalian cells (Thompson et al., 1991). Firefly luciferase reporter-gene assays are also generally considered one of the most sensitive assay types (Wood, 1995; Wood, 1998). Although light produced in a bioluminescence reaction is of lower intensity than that produced during fluorescence emission, this is offset by little to no background light inherent to luminescent assays. Thus the luciferase reporter can be expressed at much lower levels than fluorescent proteins while still providing robust signal. However, it was initially observed, in 1991, by Thompson et al., that compounds that resemble the substrates of firefly luciferase (FLuc) can act as competitive inhibitors of the enzyme, and that these compounds, upon interaction with luciferase in the cell, can actually stabilize the protein and increase its half-life. Accumulated intracellular FLuc protein can be measured as an increase in luminescence signal, upon addition of detection reagents (which contain high concentrations of FLuc substrates) commonly used in high-throughput screening. In cell-based reporter gene assays that use FLuc as the reporter gene to quantitate the potential influence of a given compound against the target biology, this apparent increase in luminescence can mistakenly be interpreted as identification of a compound that is active against the target of interest. FLuc inhibitory compounds that stabilize the FLuc protein will give an identical read-out, making it difficult to distinguish compounds that are active against the target from those active against FLuc. In summary, the results generated here constitutes a valuable resource for the scientific community and provides insight on identifying compounds with inhibitory activity for the commonly-used reporter, firefly luciferase. References: -Almond, B., Zdanovsky, A., Zdanovskaia, M., Ma, D., Stecha, P., Paguio, A., Garvin, D., and Wood, K. (2004). Introducing the Rapid Response Reporter Vectors. Promega Notes 87, 18-22. -Fan, F., and Wood, K.V. (2007). Bioluminescent assays for high-throughput screening. Assay Drug Dev Technol 5, 127-136. -Thompson, J.F., Hayes, L.S., and Lloyd, D.B. (1991). Modulation of firefly luciferase stability and impact on studies of gene regulation. Gene 103, 171-177. -Wood, K.V. (1998). The chemistry of bioluminescent reporter assays. Promega Notes 65, 14-20. -Wood, K.V. (1995). Marker proteins for gene expression. Curr Opin Biotechnol 6, 50-58.
Reagents: 50mM Tris acetate, pH 7.5; 10mM Mg acetate; 10uM D-luciferin (Sigma #L9504); 10uM ATP; 0.01% Tween-20; 0.05% BSA; 10nM P. pyralis luciferase (Sigma #L9506) Control compounds used were two known firefly luciferase inhibitors (compounds (2) and (5) in Auld et al., 2010), and DMSO. Assay Summary: Three microliters containing firefly luciferase substrates in buffer (final concentrations: 50mM Tris acetate, pH 7.5, 10mM Mg acetate, 0.01% Tween-20, 0.05% BSA, 10uM D-luciferin, and 10uM ATP) are dispensed into each well of a Greiner white, solid-bottom 1536-well format plate using a flying reagent dispenser (FRD). […]
% is scaled to controls: 0 for no effect and ±100 for the full control effect.

Compound	activity change, negative = inhibition	Potency
CCN1c2cc(C(=O)Nc3ccc(SC)cc3)ccc2C(=O)N2CCCCCC21 (stereo not drawn)	-28.6% (inactive)	
COc1ccc(C(=O)NCC(=O)N2CCCCCCNC(=O)CC2c2ccccc2)cn1 (stereo not drawn)	-9.05% (inactive)	
CN(C)C(C(=O)N1CCC(OCc2cccnc2)CC1)c1cccc(F)c1 (stereo not drawn)	0.25% (inactive)	
O=C1NC2(CCN(Cc3ccccc3)C2)OCc2ccccc21 (stereo not drawn)	-7.17% [at 172 µM] (inactive)	
CCN1c2cc(C(=O)Nc3ccc(OC)c(F)c3)ccc2C(=O)N2CCCCC21 (stereo not drawn)	-15.5% (inactive)	
CC(=O)NC1(C)CCN(Cc2cccc(-c3ccc(C(=O)c4ccccc4)cc3)c2)C1 (stereo not drawn)		39.8 µM (active)
O=C(NCC1CN(Cc2ccccc2)CC12CN(c1ccccc1)C2)Nc1ccccc1 (stereo not drawn)	2.68% [at 172 µM] (inactive)	
O=C(Nc1ccc([C@@H](O)[C@H]2COCC(=O)N2Cc2ccccc2F)cc1)c1ccccc1	-24.9% [at 172 µM] (inactive)	
CCCNC(=O)CCC1CCN(C(=O)c2ccc(C)cc2)CC1		31.6 µM (active)
O=C(NCC1CC1)c1nc2c(o1)CCN(Cc1cccc(F)c1F)CC2	11.9% [at 172 µM] (inactive)	
O=C(NCc1nnc2c(-c3nc(C4CC4)no3)cccn12)c1cccnc1	-0.5% (inactive)	
Cc1cc(C(=O)N2CC[C@H](NC(=O)c3cnccn3)C[C@H]2C(=O)N[C@H](Cc2ccccc2)C(N)=O)n(C)n1	0.378% (inactive)	
CC(C)COc1cc(=O)n2c(c1C(=O)NCCCN1CCOCC1)CCCCC2	-4.23% (inactive)	
CCN(CC)CC[C@H]1CN(C(=O)c2ccc(N(C)C)cc2)CC[C@H]1CC(=O)O	-2.45% [at 172 µM] (inactive)	
Cc1nn(Cc2ccccc2)c(C)c1[C@@H]1C=C[C@@H](NC(=O)NC2CCCCC2)C1	12.5% [at 172 µM] (inactive)	
COc1ccc(CCNC(=O)c2noc(-c3ccc(C)cc3)n2)cc1OC	-16.8% (inactive)	
COCCNC(=O)[C@@H]1C[C@H](Oc2cccnc2)CN1C(=O)c1ccc(OC)nc1OC	-9.84% (inactive)	
CN(c1ccccc1)c1cc(=O)c2ccnc(Nc3cccc([S+](C)(=O)[O-])c3)c2o1	-11.7% [at 172 µM] (inactive)	
O=C1c2cnc(-c3ccc(O)c(F)c3)nc2OCCN1Cc1ccccc1		22.4 µM (active)
CCN1c2cc(C(=O)Nc3ccc(F)c(Cl)c3)ccc2C(=O)N2CCCCC21 (stereo not drawn)	-9.38% (inactive)	
OC1(CN2CCCCC2)CCN(c2nc3ccccc3s2)C1 (stereo not drawn)		10 µM (active)

Compound	activity change, negative = inhibition	Potency
Cc1ccc(C(=O)N2CCC(CCC(=O)N3CCc4ccccc4C3)CC2)cc1		22.4 µM (active)
C[C@@H](NC(=O)C1=C[C@@H](NC(=O)CC2(CC(=O)O)CCCC2)[C@@H](O)[C@H](O)C1)C(N)=O	0.91% [at 172 µM] (inactive)	
O=C(Nc1ccc(Cl)cc1)c1nc2c(o1)CCN(Cc1ccsc1)CC2		17.8 µM (active)
CCOC(=O)C1CCN(C(=O)c2cccc3c2CCN3C(=O)Nc2ccccc2)CC1		5.62 µM (active)
CCOc1ccc(C(=O)N2CCC(Cc3nc(C(C)C)no3)CC2)cc1	13.5% (inactive)	
CC(C)c1noc([C@H]2C[C@@H]3C(=O)NCCCCCCN(C(=O)Cc4cccnc4)[C@@H]3C2)n1	-15.9% (inactive)	
O=C(NCc1ccccc1)C1CCN(C(=O)c2ncn3c2COC(c2ccccc2)C3)CC1 (stereo not drawn)		3.16 µM (active)
CCCCNC(=O)C1CCN(C(=O)c2nnn3c2COC(c2ccc(C)cc2)C3)CC1 (stereo not drawn)		28.2 µM (active)
CC(=O)Nc1ccc(CN2CCCC3(CC(c4cccc(C(F)(F)F)c4)=NO3)C2)cc1 (stereo not drawn)	3.04% (inactive)	
CSCc1ccc(C(=O)N[C@H]2[C@@H]3CCO[C@@H]3[C@@H]2C2CCCC2)o1	-9.79% (inactive)	
COc1ccc(C(=O)NCc2nnc3ccc(-c4ccc(C)cc4)nn23)cc1F	4% (inactive)	
CCOc1cccc(CNC(=O)c2ccc3c(c2)N(S(C)(=O)=O)CC3)c1	-22.4% (inactive)	
COc1ccc(CC(=O)NC[C@@H]2C=C(C)[C@H](Cc3nc4ccncc4[nH]3)C[C@H]2C(C)C)cc1	4.96% (inactive)	
COc1ccc(CNC(=O)c2ccc3c(c2)N(C)C2CCCCN2C3=O)c(OC)c1 (stereo not drawn)	-8.05% (inactive)	
CCCn1c(C)cnc1CC1CCN(C(=O)CCOC)CC1	-2% (inactive)	
Cc1cc(C)cc(C(=O)NC2CCN(c3cc(-c4cccs4)[nH]n3)C2)c1 (stereo not drawn)	9.15% (inactive)	
COC(=O)[C@@H]1Cc2c([nH]c3ccccc23)[C@H]2C[C@@H](NCCN3CCOCC3)C[C@@H](c3ccccc3)N21	-24.5% (inactive)	
COc1cc(-c2noc(-c3nc(-c4ccc5c(c4)OCO5)no3)n2)cc(OC)c1OC	4.62% (inactive)	
O=C([C@H]1C[C@H](Oc2cccnc2)CN1C(=O)CCCc1ccccc1)N1CCOCC1	4.94% (inactive)	
CN(C)C[C@@H]1CN(C)C[C@H]1NC(=O)c1cc2ccccc2[nH]1		39.8 µM (active)
O=C(c1ccccc1C1CCNC1)N1CCC(Nc2ncccn2)CC1 (stereo not drawn)	3.36% (inactive)	

Compound	activity change, negative = inhibition	Potency
COc1ccc(C(=O)N2CCC(N3CC(OC)C34CCOCC4)CC2)c(OC)c1 (stereo not drawn)	2.6% (inactive)	
Cc1cccc(N2C(=O)CSC23CCN(C(=O)C2CCC2)CC3)c1	-11.1% (inactive)	
Cc1ccc(CNC(=O)c2ccc3c(c2)N(C)C2CCCCN2C3=O)cc1C (stereo not drawn)	-10.8% (inactive)	
O=C(NC1CC1)c1ccc2c(c1)C1(CCN(CC3CC3)C1)CN2Cc1ccccc1 (stereo not drawn)	3.95% [at 172 µM] (inactive)	
O=C1NCCCCCCN(Cc2ccc3c(c2)CCO3)[C@H]2CCC[C@@H]12	-5.58% (inactive)	
Fc1ccc(Nc2nc(-c3ccccc3F)no2)cc1		2.82 µM (active)
CSc1ccc(CNC(=O)c2noc(-c3ccc(C)cc3)n2)cc1	-8.08% (inactive)	
O=C(NCC1CC1)c1nc2c(o1)CCN(CCc1ccccc1)CC2	-18.4% [at 172 µM] (inactive)	
O=C(Cc1cccc(Cl)c1)N1CCC([C@@H]2CNC[C@H]2CO)CC1	1.45% (inactive)	
CC(C)Cn1cncc1CNC(=O)c1ccc2nc(-c3ccc(F)cc3)cn2c1		35.5 µM (active)
Cc1nn2c(c1-c1ccccc1C(C)C)N(C(=O)c1cccc(C#N)c1)CCC2	5.18% [at 172 µM] (inactive)	
O=C(Nc1cccnc1)O[C@H]1COCCN(c2nc3ccccc3s2)C1	-17.1% [at 172 µM] (inactive)	
COc1ccc(CCC(=O)N2CCC(c3n[nH]c(=O)n3-c3ccc(C)cc3)CC2)cc1	8.18% (inactive)	
CC(=O)N1CCc2ccc(C(=O)N3CCCCCC3)cc21	-12.8% (inactive)	
Cc1nccn1CC1(CNc2ccncn2)CC1	3.86% (inactive)	
Cc1ccsc1C(=O)NCC1Cn2cccc2C(=O)N1Cc1ccccc1 (stereo not drawn)	-2.19% (inactive)	
CN1c2cc(C(=O)N3CCC(C(N)=O)CC3)ccc2C(=O)N2CCCCC21 (stereo not drawn)	0.0605% (inactive)	
c1cc(-c2nc3ccncc3[nH]2)ccn1	-13.8% [at 230 µM] (inactive)	
Cc1ccc(C(=O)N2CCCC(c3nc(-c4ccccc4)no3)CCNC(=O)CC2)cn1 (stereo not drawn)		28.2 µM (active)
COc1ccccc1C1CCN(Cc2cn(-c3ccccc3)nn2)CC1	1.57% (inactive)	
COc1cccc(-c2ccc(F)c(C(N)=O)c2)c1OC	-15.8% (inactive)	
